# Assay: basal HepG2 mitochondrial membrane potential changes, profiling panel, cell-based, JC-1 fluorescence, 24 h, 100 nL compound (AID 1167); note: test concentration not given here
# Settings: higher = more signal
row,SMILES,z-score
1,COc1cc(CO)cc(I)c1O[C@H]1C=C(C(=O)NCCO)C[C@@H](N(CCN2CCOCC2)C(=O)C2CCCO2)[C@@H]1O (some centres not stated),1.68
2,O=C1C2C=CC(C(O)C(c3ccccc3)c3ccccc3)N(Nc3ccccc3F)C2C(=O)N1c1ccccc1 (configuration not stated),-1.7
3,COC(=O)C[C@H]1O[C@]2(C(=O)N(C)c3ccccc32)[C@@H](C)[C@@H]1[Si](C)(C)c1ccccc1,-0.57
4,CC(C)(C)OC(=O)CC[C@]1(C(=O)N2CCOCC2)COC(c2ccc(OCCCO)cc2)=N1,2.31
5,C=C(CC1([C@@H](NP(=O)(c2ccccc2)c2ccccc2)[C@H]2C[C@@H]2CCCC)CC1)c1cccc(OC)c1,-1.28
6,COc1ccc(C(=O)Nc2cccc(CN3C(=O)[C@]4(O[C@H](CC(=O)N(CCO)Cc5ccccc5)[C@@H]([Si](C)(C)c5ccc(OC)cc5)[C@@H]4C)c4ccccc43)c2)cc1,0.52
7,CC[C@@H](O[Si](C#C[Si](C(C)C)(C(C)C)C(C)C)(C(C)C)C(C)C)c1cn([C@H](CO)Cc2ccccc2)nn1,0.74

# — PubChem BioAssay
